Assay outcomes from PubChem.
Sfp inh: inhibitors of Bacillus subtilis Sfp phosphopantetheinyl transferase | Q9F4F7 | Biochemical Sfp PPTase activity, qHTS | Potency, µM, for the others: largest response in the series, negative = inhibition, hits mostly inhibitors | 310,000 tested, 3.5% active | AID 1490;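 also: the enzyme is Sfp with the accession as filed and its product quenches rhodamine fluorescence; 0% = enzyme reaction without inhibitor and -100% = no enzyme wells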
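Compounds were incubated with enzyme (final 15 nM) for 15 min at room temperature before substrate addition started the reaction. Fluorescence at 525 nm excitation, 598 nm emission was recorded immediately and after 30 minutes.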
mIDH1 inhibitor: blocks human mutant IDH1 R132H enzyme | AID 602179 | 390,000 tested, 0.093% active | O75874 | IDH1-R132H enzyme, NADPH consumption, diaphorase/resazurin fluorescence | Potency, µM (titrated, usually from 76.6 µM), for the others: at the top dose activity change, negative = inhibition, hits mostly inhibitors; also: nearly all actives have a fitted effect of over 65% in size
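IDH1-R132H (0.5 ug/mL) preincubated 30 min with compound, then NADPH (0.016 mM) and alpha-KG (2 mM) added; 80 min at RT, pH 7.5. Remaining NADPH coupled via diaphorase/resazurin to fluorescence (540/590 nm); concentration-response curves normalized to no-enzyme control.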
VDR inh: blocks the human vitamin D receptor; Potency, µM, inactives show max response, negative = inhibition, usual class: inhibitors; AID 504847; 400,000 tested, 0.93% active; P11473; VDR-SRC2-3 peptide fluorescence polarization, 2 h
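VDR–SRC2-3 interaction, FP format. Cmpds 23 nl via pintool, brief spin, 2 h ambient incubation.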
TrxR1 substrate: rat thioredoxin reductase 1 substrate activity | purified TrxR1 substrate turnover, NADPH consumption readout | O89049 | 390,000 tested, 0.01% active | Potency, µM (doses to about 114 µM), without a hit: at the top dose activity change, negative = substrate turnover; also: nearly all actives have a fitted effect of over 50% in size
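Rat TrxR1, dispensed at 90 nM, was prereduced with 400 uM NADPH (final) for 5 min at ~22 deg C, then incubated with compound 15 min before 400 uM selenite. A first-read NADPH fluorescence drop versus no-compound background flagged substrates.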
TrxR1 inh: rat TrxR1 inhibition. recombinant rTrxR1, NADPH fluorescence consumption, selenite substrate. Potency, µM (top dose mostly 114 µM), without a hit: top-dose activity change, negative = inhibition, usual class: inhibitors. 390,000 tested, 1% active; also: nearly all actives have a fitted effect of over 65% in size
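Rat TrxR1 (90 nM in the dispensed reagent) was pre-reduced with 400 uM NADPH for 5 min at room temperature, then incubated with compound for 15 min. After 400 uM selenite was added, NADPH fluorescence (Ex 340/Em 450 nm) was followed for 8 min.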
PLK1 PBD inh: inhibitors of human PLK1 polo-box domain binding; P53350; Plk1 PBD binding of FITC phosphopeptide, fluorescence polarization; Potency, µM, for the others: max response, negative = inhibition, usual class: inhibitors; 360,000 tested, 2.8% active; also: series mostly up to about 57 µM; nearly all actives have a fitted effect of over 65% in size
Target sequence (P53350 whole entry, looked up, the tested form may be a part): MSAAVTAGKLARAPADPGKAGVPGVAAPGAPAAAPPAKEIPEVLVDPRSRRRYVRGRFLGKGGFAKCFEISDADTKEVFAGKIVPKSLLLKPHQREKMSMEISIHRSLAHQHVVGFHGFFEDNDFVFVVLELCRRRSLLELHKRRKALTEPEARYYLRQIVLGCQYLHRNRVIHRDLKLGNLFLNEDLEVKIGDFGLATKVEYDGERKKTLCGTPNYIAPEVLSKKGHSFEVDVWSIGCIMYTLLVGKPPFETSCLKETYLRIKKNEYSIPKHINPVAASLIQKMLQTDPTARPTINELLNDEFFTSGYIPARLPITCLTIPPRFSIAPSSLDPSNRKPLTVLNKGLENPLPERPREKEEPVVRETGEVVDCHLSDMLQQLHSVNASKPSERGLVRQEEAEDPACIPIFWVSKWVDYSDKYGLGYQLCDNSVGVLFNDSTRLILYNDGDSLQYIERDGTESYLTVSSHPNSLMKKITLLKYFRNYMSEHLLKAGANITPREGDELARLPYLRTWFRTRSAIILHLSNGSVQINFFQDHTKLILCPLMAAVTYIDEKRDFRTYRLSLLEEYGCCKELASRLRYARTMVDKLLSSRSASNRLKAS
* hit, by the source's call; ? = inconclusive; . = not tested or not shown; [ ] = dose if it differs, or a comment. Compounds with a hit are over-represented: about 5.2% of the library has one in this group of screens. Calls follow the shape of the dose curve; as a rule, active = well fitted curve in the direction sought with a large enough effect; inconclusive = small, poorly fitted or top-dose-only effect, or another doubt; inactive = no such curve, though single readings can be large; an effect the other way counts as inactive or inconclusive. Unless noted, % is scaled to controls: 0 for no effect and ±100 for the full control effect; potency is read from the fitted curve at half-maximal effect.

SMILES	Sfp inh	mIDH1 inhibitor	VDR inh	TrxR1 substrate	TrxR1 inh	PLK1 PBD inh
COC(=O)C1(C(=O)OC)Cc2ccccc2N(S(=O)(=O)c2ccc(C)cc2)C1CC(C)=O (stereo not drawn)	.	.	.	.	.	-9%
O=C(NCC(=O)N1CCCCCC1)c1ccc(Cl)cc1	15%	-6%	?	-3%[57.1 µM]	8%[57.1 µM]	6.7µM*
O=C(N/N=C/c1cccc(F)c1)c1cc(-c2ccco2)nc2ccccc12	-5%	4%	-6%	19%[11.4 µM]	-29%[11.4 µM]	11µM*
O=C1c2nc3cc(-c4ccco4)[nH]n3c(=O)c2CN1Cc1ccccc1	20µM*	-1%	-2%	101%[57.1 µM]	7%[57.1 µM]	-17%
COCC(C)N=C1NN=C(c2ccc(NC(C)=O)cc2)CS1 (stereo not drawn)	40µM*	-1%	0%	-6%	-17%	-25%
CC(C)[C@H](NS(=O)(=O)c1ccc2c(c1)OCCO2)C(=O)OCC(=O)Nc1cc(Cl)ccc1Cl	9%	6%	79µM*	-10%	-2%	30µM*
CCC(=O)N1CCc2cc(Br)cc(S(=O)(=O)N3CCCC(C(=O)Nc4ccc(C(C)C)cc4)C3)c21 (stereo not drawn)	.	14%	3%	-4%	9%	.
COc1ccc(S(=O)(=O)N(CC(=O)Nc2cccc(C(F)(F)F)c2)c2ccc(C)cc2)cc1	.	3%	-8%	7%	17%	.
COc1ccc(NC(=O)CN(C)S(=O)(=O)c2ccc(C(=O)N3CCOCC3)s2)cc1	.	5%	-1%	-9%[57.1 µM]	1%[57.1 µM]	.
c1ccc(Nc2ncnc3ccc(-c4ccoc4)cc23)cc1	-6%	.	32µM*	.	.	.
CSCCC(NC(=O)c1ccccc1)C(=O)OCC(=O)Nc1ccc(C)c(Cl)c1 (stereo not drawn)	22%	2%	?	-10%	-5%	21µM*
Clc1ccc(C2Nc3cccc4cccc(c34)N2)cc1Cl	-24%	9%	-21%	-1%	45µM*	?
O=S(=O)(CCSc1nc2ccccc2o1)Cc1ccccc1	-3%	2%	-5%	-2%	13%	-1%
C[C@]12CC[C@H](O)CC1=CCC1C2CC[C@@]2(C)C1CC[C@@H]2NCc1ccccc1 (stereo partly drawn)	.	-2%	.	.	.	-7%
COc1ccc(NC(=O)c2cc3c([nH]c2=O)CC(c2ccccc2)CC3=O)cc1 (stereo not drawn)	.	-11%	7%	7%[57.1 µM]	22%[57.1 µM]	.
Cc1ccc(S(=O)(=O)NCCC(=O)N2CCN(c3ccccc3)CC2)cc1C	.	11%	-7%	-2%	6%	-23%
Cc1nnc(N2CCCC(C(=O)NCc3ccc(OC(C)C)cc3)C2)c2nn(-c3ccccc3)c(C)c12 (stereo not drawn)	89µM*	0%	-11%	10%[57.1 µM]	9%[57.1 µM]	-7%
CC1Cc2ccccc2N1c1ncnc2c1nnn2Cc1ccccc1Cl (stereo not drawn)	4%	-2%	2%	13%	11%[57.1 µM]	27µM*
CC(C)(C)S(=O)(=O)/C(C#N)=N/Nc1ccc(S(C)(=O)=O)cc1	5%	5%	-4%	-2%[57.1 µM]	12%[57.1 µM]	21µM*
CCC(Sc1nc(C)cc(C)n1)C(=O)NC1=NN=C(c2ccc(C)cc2)CS1 (stereo not drawn)	?	46µM*	?	2%[57.1 µM]	5%[57.1 µM]	-12%
CC1=NN(c2nc(C)cc(C)n2)C(=O)C1CCC(C)C (stereo not drawn)	5%	3%	-16%	4%[57.1 µM]	-12%	-3%
CCN1CCN(c2nnc(-n3cccc3C(=O)Nc3cccc(OC)c3)s2)CC1	.	7%	0%	-6%[57.1 µM]	-4%[57.1 µM]	.
CCC(C)NC(=O)/C(=C/c1ccco1)c1ccccc1 (stereo not drawn)	3.2µM*	-3%	8%	5%	?	-6%
